Where “and” joins values, the source holds several entries; their conditions need not be identical. Identical values can stand only once. Results filed as inconclusive are left out. Where a call stands in place of a potency, no number is given. Calls of active or inactive are those of the source. The call rests on the fitted dose curve.

Chain of Thyroid hormone receptor beta (Homo sapiens) (P10828 whole entry, looked up): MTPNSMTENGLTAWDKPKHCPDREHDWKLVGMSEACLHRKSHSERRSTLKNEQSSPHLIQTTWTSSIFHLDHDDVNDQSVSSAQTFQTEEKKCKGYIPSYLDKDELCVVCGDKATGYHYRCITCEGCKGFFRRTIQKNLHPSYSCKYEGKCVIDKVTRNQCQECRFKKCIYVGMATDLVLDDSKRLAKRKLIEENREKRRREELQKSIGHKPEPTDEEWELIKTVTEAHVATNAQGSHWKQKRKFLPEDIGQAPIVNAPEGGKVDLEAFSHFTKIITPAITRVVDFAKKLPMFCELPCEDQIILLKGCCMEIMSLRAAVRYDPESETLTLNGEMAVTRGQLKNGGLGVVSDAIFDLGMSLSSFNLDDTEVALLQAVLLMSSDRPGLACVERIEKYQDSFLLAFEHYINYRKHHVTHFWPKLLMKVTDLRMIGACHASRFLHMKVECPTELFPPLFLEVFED

In the first assay the target is Thyroid hormone receptor beta (Homo sapiens) (UniProt P10828). Kind of assay: qHTS assay for small molecule agonists of thyroid hormone receptor beta signaling (AID 588545). Particulars: TR-UAS-bla GripTite HEK 293, beta-lactamase ratio, agonist mode, 18 h; series mostly up to 76.7 µM. Put shortly:
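Efficacy and EC50 values derive from Hill fits of qHTS titration data, normalized to 10 nM T3 and DMSO-only wells. HEK 293 reporter cells were stimulated for 18 hrs at 37 C, with beta-lactamase activity measured by CCF4 fluorescence.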
(In general: qHTS replaces the single test concentration by a dilution series.)
On to `Oc1cccc(Cl)c1Cl`, for which the Potency result was “inactive”. For `CCC/C=N/O`, the Potency entry was “inactive”.

As to `Nc1cccc2ccccc12`, the Potency result is “inactive”. For `Cc1cnc[nH]1`, the Potency entry was “inactive”. Take `CN(C)N=O`: the Potency entry was “inactive”. For `COc1c(C(C)(C)C)cc([N+](=O)[O-])c(C)c1[N+](=O)[O-]`, the Potency entry was “inactive”. With `C=C(Cl)CCl`, the Potency result is “inactive”.

Take `ClCCOCOCCCl`: the Potency result was “inactive”.

As to `CC12CC1(C)C(=O)N(c1cc(Cl)cc(Cl)c1)C2=O` (configuration not stated), the Potency entry was “inactive”.

Regarding `CC(C)(Cl)[N+](=O)[O-]`, the Potency entry was “inactive”. Consider `Cl/C=C/Cl`, for which the Potency result is “inactive”. Still for that read-out and setting: the result for `CCCCOCC1CO1` (configuration not stated) reads “inactive”; that for `O=C(O)c1cccc(Cl)c1`, “inactive”; that for `C1CC2OC2CC1C1CO1` (configuration not stated), “inactive”.

Consider `Brc1cccc(-c2ccccc2)c1`, for which the Potency result was “inactive”. Turning to `Oc1c(Cl)cccc1Cl`, the Potency result was “inactive”. For `ClCCOCCCl`, the Potency entry is “inactive”. In the case of `CCNCC`, the Potency result was “inactive”. On the same count and under the same terms, the result for `CC(C)C#N` reads “inactive”; that for `Cl/C=C\Cl`, “inactive”; that for `CCBr`, “inactive”. For `O=[N+]([O-])c1ccc(Cl)c(Cl)c1Cl`, the Potency entry was “inactive”. As to `N#CCCC#N`, the Potency result was “inactive”. `Cc1ccccc1[N+](=O)[O-]`: the Potency result was “inactive”. Consider `OCCBr`, for which the Potency entry is “inactive”. Same read-out and setting: with `C=CC(=O)OCCN(C)C` the entry was “inactive”; with `CC(C)(C)C(O)(CCc1ccc(Cl)cc1)Cn1cncn1` (configuration not stated), “inactive”. Take `N#CCCCCC#N`: the Potency entry is “inactive”. Same read-out and setting: with `CN=C=O` the entry was “inactive”. Turning to `CCCCCC[N+](=O)[O-]`, the Potency entry is “inactive”.

Take `OCC(Cl)CCl` (configuration not stated): the Potency result is “inactive”. On the same count and under the same terms, the result for `Nc1ccc(Cl)c(Cl)c1` reads “inactive”. Same read-out and setting: with `CC(=O)[O-].CC(=O)[O-].CC(=O)[O-].[Cr+3]` the entry was “inactive”. As to `CC(=O)CCC(C)=O`, the Potency entry was “inactive”. As for `C=CC(=O)OCC(CC)CCCC` (configuration not stated), the Potency result is “inactive”. On the same count and under the same terms, the result for `CC(C#N)CCC#N` (configuration not stated) reads “inactive”.

System in a further assay: not listed separately
The experiment in a line: qHTS assay for small molecule antagonists of retinoid X receptor alpha signaling (AID 588546).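 Further: cells stimulated with 9-cis-retinoic acid as agonist.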 Particulars: HEK293T RXRa-UAS-bla, beta-lactamase ratio, antagonist mode; measured here: W530 green channel, cytotoxicity proxy. Put shortly:
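Beta-lactamase reporter inhibition, read as CCF4 fluorescence ratio (ex 405, em 460/530 nm) after 2 h at RT. HEK293T UAS-bla cells, 2500/well, were stimulated with 9-cis-RA at 500 or 100 nM final alongside test compound for 18 h at 37 C.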
For `Oc1cccc(Cl)c1Cl`, the max response was -4.72%.

Consider `CCC/C=N/O`, for which the max response is -10.3%. Consider `Nc1cccc2ccccc12`, for which the max response is -8.8%. Take `Cc1cnc[nH]1`: the max response is -10.6%.

As for `CN(C)N=O`, the max response stood at 1.95%.

For `COc1c(C(C)(C)C)cc([N+](=O)[O-])c(C)c1[N+](=O)[O-]`, the max response is -1.47%.

As to `C=C(Cl)CCl`, the max response was determined as 4.21%.

On to `ClCCOCOCCCl`, for which the max response was -0.61%.

On to `CC12CC1(C)C(=O)N(c1cc(Cl)cc(Cl)c1)C2=O` (configuration not stated), for which the max response was 4.78%. As for `CC(C)(Cl)[N+](=O)[O-]`, the max response is -8.14%. On to `Cl/C=C/Cl`, for which the max response was -8.73%. For the compound `CCCCOCC1CO1` (configuration not stated), the max response amounted to 12.9%.

For the compound `C1CC2OC2CC1C1CO1` (configuration not stated), the max response was -7.13% and -27.8%. On to `Oc1c(Cl)cccc1Cl`, for which the max response was -9.58%. As to `ClCCOCCCl`, the max response came to 8.9%. For `CC(C)C#N`, the max response is -7.48%. Same read-out and setting: with `Cl/C=C\Cl` the figure was -4.97%; with `c1ccc2c(c1)CCNC2`, -4.26%; with `CCBr`, -5.59%. With `O=[N+]([O-])c1ccc(Cl)c(Cl)c1Cl`, the max response is -8.55%. Regarding `N#CCCC#N`, the max response is -8.53%.

Turning to `Cc1ccccc1[N+](=O)[O-]`, the max response was -5.55%. In the case of `OCCBr`, the max response came out at 8.33%. Take `C=CC(=O)OCCN(C)C`: the max response is -6.38%. As to `CC(C)(C)C(O)(CCc1ccc(Cl)cc1)Cn1cncn1` (configuration not stated), the max response was 3% and 12.6%. `N#CCCCCC#N`: the max response was -2.9%. Take `CN=C=O`: the max response is -1.71%. In the case of `c1ccc(C2CO2)cc1` (configuration not stated), the max response is -9.84%. As to `CCCCCC[N+](=O)[O-]`, the max response is -11.1%. `OCC(Cl)CCl` (configuration not stated): the max response was -11.1%.

With `COc1ccc(C=O)cc1`, the max response came out at 3.67%. As for `Nc1ccc(Cl)c(Cl)c1`, the max response worked out at 2.84%. For `CC(=O)[O-].CC(=O)[O-].CC(=O)[O-].[Cr+3]`, the max response is -2.43%. `CC(=O)CCC(C)=O`: the max response was -1.17%. For `C=CC(=O)OCC(CC)CCCC` (configuration not stated), the max response is -0.0756% and 2.94%. On to `CC(C#N)CCC#N` (configuration not stated), for which the max response was -1.82%.
